Hit rate of the full screen: of about 69,000 compounds, about 950 (1.4%) showed an effect of 50% or more. The full list was thinned out, with strong results kept by preference.
System: Mycobacterium tuberculosis
Assay: Cornell M. t heat shock assay; also: in the data most compounds retested in dose-response had high values
Type: functional, organism-based
Set-up: dose or concentration left out as unconfirmed

SMILES | Percent Effect [%]
CCN1CC(O)CN(C(=O)c2ccc(SC)cc2)CC1=O (centres undefined) | 25.41
OCC1CCN(c2ccc(NCc3ccsc3)nc2)CC1 | 11.8
c1ccc(OCCNc2ncnc3sc4c(c23)CCNC4)cc1 | 56.72
O=C(O)C(F)(F)F.O=C(O)C(F)(F)F.c1cnn(CCCO[C@@H]2CC[C@H]3[C@H]2OCCN3CC2CC2)c1 | -27.44
Cn1c(CCNc2nccnc2C#N)nc2cc(Cl)ccc21 | -3.646
Cc1cnc(C(=O)N2CCCC(c3c(C)c(=O)nc4n3CCC4)C2)cn1.Cl (centres undefined) | -2.984
O=C(O)C(F)(F)F.O=C([C@H]1C[C@@H]2CCN(C3CCOCC3)C[C@H]2O1)N1CCCC1 | -29.11
Cl.Cn1nc(C2CCCN(Cc3ccc(F)c(F)c3)C2)c2nccnc21 (centres undefined) | -15.39
COc1ccc(C(C)N(C)Cc2c(C3CC3)[nH]c3ncccc23)cc1.Cl (centres undefined) | -15.93
COc1ccc(CNC(Cc2ccsc2)c2ncccc2C)cc1OC (centres undefined) | 96.19
O=C1CCC(=O)N1CCn1nnc(-c2cccc(Cl)c2)n1 | -24.84
CN(C)C(=O)CC1CC2(CCN(CC3CC3)CC2)c2cc(F)ccc21.O=C(O)C(F)(F)F (centres undefined) | -15.82
CO[C@H]1CCN(C(=O)c2ccsc2)[C@@H]2CN(CC3CC3)C[C@H]12.O=C(O)C(F)(F)F | -4.831
Cc1nc(CN2CCc3nc(NC(C)C)nc(C)c3C2)cs1 | 99.63
c1ccc(N2CCCC2)c(NCc2ccncc2)c1 | -19.28
CC(C)N(C)Cc1cnc2n1CCN(C(=O)NC1CCCC1)C2.O=C(O)C(F)(F)F | 7.687
CCN1c2ccc(-c3cncn3CCCn3ccnc3C)cc2CC1C.Cl (centres undefined) | 100.1
CN(C)C(=O)N1C[C@@H]2CC[C@H](C1)N(Cc1nnc(-c3ccccc3)o1)C2 | 16.99
O=C(NC1CCCC1)c1nc2c(o1)CN(C(=O)CCO)C2 | 6.229
Cc1cc(N(C)Cc2ccsc2)n2nc(C)c(C)c2n1 | 86.91

SMILES | Percent Effect [%]
CC(Cn1cccn1)NCc1ccc(Cl)s1 (centres undefined) | -2.882
CCc1cc(NCCNc2cccnc2)n2nccc2n1 | 0.7035
O=C(O)C(F)(F)F.O=C(O)C(F)(F)F.O=C(O)C(F)(F)F.O=C1NC2(CCN(Cc3cccnc3)CC2)CC1c1cccnc1 (centres undefined) | -25.56
CNC(=O)c1cccc(CNC(C)c2cc(C)ccc2OC(F)F)c1 (centres undefined) | -18.66
O=C(c1ccsc1)N1CC[C@H]2C[C@@H](c3nnc(C4CC4)o3)O[C@@H]2C1 | 26.95
CN1CCS(=O)(=O)[C@@H]2CCN(C(=O)CC(C)(C)C)CC[C@@H]21.O=C(O)C(F)(F)F | -1.789
COc1ccc(Cl)cc1CS(=O)(=O)Cc1noc(C)n1 | -24.6
Cc1ccc(C(=O)N2Cc3c(CN4CCCCC4)nn(C)c3C2)cc1F.O=C(O)C(F)(F)F | -32.35
O=C(O)C(F)(F)F.c1cncc(N2CC[C@@H]3CN(CC4CC4)C[C@@H]3C2)c1 | -51.37
COCC(=O)N1C[C@@H](OCc2ccncc2)[C@@H]2OCCC[C@@H]21.O=C(O)C(F)(F)F | -15.14
COc1cc(CNC(c2ccccc2)c2nccn2C)cc(OC)c1 (centres undefined) | 110.9
CC(C)c1nc(C2CCCN2CCc2ccccn2)no1 (centres undefined) | -39.31
Cc1c[nH]nc1C1CCCN1Cc1ncc[nH]1.O=CO (centres undefined) | -1.504
CS(=O)(=O)N1CCC2(CC1)CC(NCC1CC1)c1ccccc12.O=C(O)C(F)(F)F (centres undefined) | 1.272
Cl.NC(=O)C1CN(c2ccc(F)cc2)CCN1 (centres undefined) | 7.399
Cc1ccc(C2NC(=O)c3cc(C(C)C)sc3N2)cc1 (centres undefined) | 19.82
OCCOc1cc(F)ccc1NCc1cccc(F)c1F | -41.85
Clc1ccc(C2(CNC3=NCCN3)CC2)cc1.I | -24.96
CN1CCN(C)C2(CCN(Cc3ccsc3)CC2)C1=O.O=C(O)C(F)(F)F | -19.83
Clc1ccc(C2(CNC3=NCCN3)CCCC2)cc1.I | 20.92

SMILES | Percent Effect [%]
Cc1noc(NC(=O)c2ccc(Br)s2)n1 | 103.3
COc1cccc(-c2nc(CNCCc3cccnc3)cs2)c1 | -0.6336
O=C(O)C(F)(F)F.O=C(c1ccco1)N1CC[C@@H]2CN(C3CCOCC3)CCO[C@@H]2C1 | 13.99
CSCC[C@@H](CO)Nc1ccc(-c2nc(-c3ccccc3F)no2)cn1 | -33.46
CC(Cn1cccn1)NCc1csc(Cc2ccccc2)n1 (centres undefined) | 103.2
Cc1ccc(N2CCO[C@H]3CN(Cc4ccoc4)C[C@H]32)nn1.O=C(O)C(F)(F)F.O=C(O)C(F)(F)F | -23.95
Cc1ccnc(NCCSc2nccn2C)n1 | 9.062
CCC1CN(C(=O)c2csc3nc(-c4ccc(Cl)cc4)cn23)CCN1 (centres undefined) | 59.48
c1cnnc(NCC2CN(CCN3CCCCC3)CCO2)c1 (centres undefined) | 4.077
CC(C)CS(=O)(=O)N1C[C@H]2C[C@H](C(=O)N3CCCC3)[C@@H](C1)O2 | 18.86
O=C(NC[C@]12COC[C@H]1CN(Cc1nccs1)C2)c1cscn1.O=C(O)C(F)(F)F | 1.78
COc1ccccc1C(NCc1ccc(SC)cc1)c1nccn1C (centres undefined) | 111.2
O=C(CCn1c(=O)oc2ccccc21)NCC(O)c1ccccc1 (centres undefined) | 71.18
O=C(Cc1cnc(-c2c(Cl)cccc2Cl)s1)N1CCOCC1 | -11.24
Cl.NCCC(=O)Nc1ccc(-c2ccccc2)cc1 | 3.2
Cc1cnn(CC2CCCCN2Cc2nc(N)c3ccccc3n2)c1 (centres undefined) | 92.62
Cc1nc(NCc2cccc(F)c2)cc(C2CCNCC2)n1.Cl | -3.606
Oc1nc(N2CCOCC2)nc2c1CCN(Cc1cccc(F)c1)CC2 | -9.224
CC(CN1CCOCC1)n1cncc1-c1ccc2c(c1)CCCN2C.Cl (centres undefined) | -23.4

Reference: ChEMBL document CHEMBL3988442, “University of Dundee, Small-Polar-MMV Screening Library” (2021)
